TRHR PAM – TRH receptor (human) allosteric enhancement; P34981; TRHR cells, fluo-8 calcium fluorescence, EC20 TRH enhancement; enhancement, % at 2 µM; 360,000 compounds, 0.66% hits; in the data active = enhancement above about 30%; also: 0% is about no effect
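Enhancer read-out: after compound pinning and an initial kinetic agonist-mode read, an EC20 of TRH (10 nM final) was injected and fluo-8 calcium signal (Ex 480/Em 530) followed at 1 s/cycle for 100 cycles in TRHR-expressing cells.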
TRHR ag – TRH receptor (human) agonism; TRHR cells, calcium flux fluo-8, FDSS agonist mode; activation, % at 2 µM; AID 493084; 360,000 compounds, 0.18% hits; P34981; also: 0% is about no effect
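TRHR-expressing cells, plated overnight in medium with 10% serum, were loaded with fluo-8 calcium dye at room temperature. After a 10 s baseline, library compound was pin-added and calcium release was recorded kinetically (ex 480/em 530) as agonist response.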
D1 potentiator – human D1 dopamine receptor positive modulation; P21728; HEK293 TREx D1 cells, calcium flux, dopamine EC20 potentiation; potentiation, % at 10 µM; 360,000 compounds, 0.036% hits; in the data active = potentiation above about 30%; also: 0% is about no effect
Target sequence (P21728 whole entry, looked up): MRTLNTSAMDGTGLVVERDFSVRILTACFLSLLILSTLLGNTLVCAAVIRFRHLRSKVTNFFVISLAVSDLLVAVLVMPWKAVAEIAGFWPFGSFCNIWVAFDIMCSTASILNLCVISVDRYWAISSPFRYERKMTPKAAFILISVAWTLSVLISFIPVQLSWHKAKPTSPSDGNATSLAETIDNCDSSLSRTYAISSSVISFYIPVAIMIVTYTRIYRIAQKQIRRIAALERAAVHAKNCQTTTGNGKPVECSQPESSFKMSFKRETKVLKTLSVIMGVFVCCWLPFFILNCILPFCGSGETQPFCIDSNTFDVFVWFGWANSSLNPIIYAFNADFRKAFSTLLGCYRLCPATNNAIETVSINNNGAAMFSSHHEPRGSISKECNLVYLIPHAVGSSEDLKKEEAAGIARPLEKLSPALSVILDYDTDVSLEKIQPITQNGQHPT
D1 ag – agonists of human D1 dopamine receptor | HEK293 T-REx D1 cells, calcium flux, agonist mode | activation, % at 2 µM | 360,000 compounds, 1% hits | AID 504660; also: 0% is about no effect
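Agonism was scored from calcium flux recorded over 180 s (1 read/s) after pintool compound addition, following a 10-cycle baseline. Cells were inducible force-coupled HEK293 TREx D1, plated overnight at 30 C and loaded with no-wash calcium dye.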
D1 antag – antagonists of human D1 dopamine receptor | P21728 | HEK293 TREx D1 cells, calcium flux, dopamine EC80; active compounds read low | activity change, negative = inhibition, % at 10 µM | 360,000 compounds, 3.2% hits; in the data active = activity change below about -30%; also: % is scaled to controls: 0 for no effect and ±100 for the full control effect
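Tetracycline-induced HEK293 T-REx cells with force-coupled D1 receptor were loaded with a no-wash calcium dye. Compound was added after a 10 s baseline and read kinetically for 180 s; EC80 dopamine was then added and calcium flux followed another 180 s.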
The depositor's hits bear a star; . = no result shown; ! = a repeat was not active. Compounds with a hit are over-represented: about 4.7% of the library has one in this group of screens. Rule as the data show it, unless noted: active = activation above about 30%; inactive = the rest.

SMILES | TRHR PAM | TRHR ag | D1 potentiator | D1 ag | D1 antag
Cc1ccc(C(c2nnnn2C2CCCCC2)N2CCc3ccccc32)cc1 (stereo not drawn) | 5 | -1 | -8 | 3 | -34*
Cc1oc(-c2cccc(Cl)c2)nc1CN1CCCC(C(=O)N2CCN(c3ccc(F)cc3)CC2)C1 (stereo not drawn) | 3 | 0 | -1 | 35* | -64*
O=C1C2C(c3cccc(/C=C/c4ccccc4)c3)CC=CC2C(c2ccc3ccccc3c2)N1Cc1ccccc1 (stereo not drawn) | -2 | 0 | -2 | 5 | -42*
CCS(=O)(=O)Nc1ccc(-c2cn3ccsc3n2)cc1 | 0 | 0 | 0 | 1 | 2
Cc1sc2ncnc(Sc3ccccc3C(=O)O)c2c1C | 35* | 0 | 1 | 5 | -7
Cc1ccc2c(=O)cc(C(=O)Nc3cccc(C(F)(F)F)c3)oc2c1C | 1 | 1 | 2 | 1 | -3
Cc1ccccc1N1C(=O)c2cccc([N+](=O)[O-])c2C1=O | 1 | 0 | 2 | 0 | -3
COc1ccc(C)cc1NC(=O)Nc1ccccc1OCc1cc(=O)n2ccccc2n1 | -1 | 0 | -2 | -1 | -6
CCCCOc1ccc(C(=O)Nc2cc(C)c(OCC(=O)N3CCOCC3)c(C)c2)cc1 | 2 | 0 | -28 | 5 | -40*
CCOC(=O)c1ccc(NC(=O)CSc2cn(CC(=O)N3CCCC3)c3ccccc23)cc1 | 2 | 0 | -2 | 1 | 2
N#Cc1c(N)n(CCNC(=O)c2cccs2)c2nc3ccccc3nc12 | 1 | 0 | -6 | 4 | -1
COc1ccccc1N1CCN(S(=O)(=O)/C=C/c2ccccc2)CC1 | -8 | 0 | -2 | 1 | -37*
O=C(Nc1ccccc1C(=O)Nc1nnc(C(F)(F)F)s1)c1ccccc1 | -4 | 2 | -5 | 26 | -39*
C=CCN(c1ccccc1)S(=O)(=O)c1cccc(C(=O)OCC(=O)NC2CC2)c1 | 5 | 0 | -4 | 6 | -34*
CC(=O)c1c(C)oc2c(Cl)cc(NS(=O)(=O)c3ccc(Cl)cc3)cc12 | 8 | 0 | -5 | -1 | -13
CCN(CC(=O)NC1CCS(=O)(=O)C1)c1ccc([N+](=O)[O-])cc1C#N (stereo not drawn) | 5 | 0 | -3 | 2 | -31*
C=CCn1c(=O)/c(=C/c2ccc(O)cc2)s/c1=C(/C#N)c1nnc2n1CCCCC2 | -6 | 30* | 1 | 50* | -1
Cc1nn(CC(=O)NCc2ccc(Cl)cc2)c(=O)c2cc3sccc3n12 | -2 | 0 | 0 | -1 | -2
Cc1cc2c(c(=O)n1CCN(C)C)C(c1ccncc1)C(C#N)=C(N)O2 (stereo not drawn) | 1 | 1 | -5 | -1 | -9
COC(=O)c1ccc2c(=O)n(CCCCCC(=O)N3CCN(c4cccc(C)c4C)CC3)c(=O)[nH]c2c1 | 2 | 0 | -2 | 1 | -7
Cc1ccc(C(=O)c2oc3ccccc3c2NC(=O)Cc2coc3c(C)c(C)ccc23)cc1 | 5 | 1 | 2 | 2 | -1
CC(C(=O)Nc1ccc(F)c(F)c1F)N(C)CC(=O)Nc1ccccc1Br (stereo not drawn) | 6 | 0 | -6 | 0 | -31*
CC(=O)c1cc2c(cc1NS(=O)(=O)c1ccc(C)cc1)OCCO2 | 2 | 0 | 6 | 1 | -37*
COc1ccc(-c2noc(CCC(=O)NCCCN3CCC(Cc4ccccc4)CC3)n2)cc1 | 8 | 3 | -10 | 56* | -54*
CC(=O)Oc1ccc(C(=O)Cc2ccccn2)c(O)c1 | -5 | 0 | -3 | 2 | -12
SMILES | TRHR PAM | TRHR ag | D1 potentiator | D1 ag | D1 antag
CCOc1cccc(C(=O)N2CCC(c3nc4ccccc4s3)CC2)c1 | 5 | 0 | -2 | 0 | -36*
O=C(Nc1ccc(Br)cc1)C1CCN(S(=O)(=O)c2cccc3nsnc23)CC1 | -5 | 0 | -1 | 8 | -33*
COc1ccc(NC(=O)CCCn2c(=O)c3sccc3n(Cc3ccccc3)c2=O)cc1 | -6 | 0 | -13 | 8 | -34*
COc1ccc(Nc2nn(-c3ccc(OC(F)(F)F)cc3)nc2C(C)=O)cc1 | 2 | 0 | 1 | 0 | -17
Cc1cc(C)c2c(CC(=O)N(Cc3ccc(Cl)cc3)Cc3ccco3)coc2c1 | 12 | 6 | 2 | 38* | 16
O=C(CSc1nnc(COc2ccc(Cl)cc2)o1)N1CCCCC1 | 8 | 0 | -6 | 16 | -31*
c1ccc(-n2c(SCC3CCCCO3)nnc2-c2cccs2)cc1 (stereo not drawn) | -2 | -1 | 0 | 2 | -32*
O=C(CSc1nc2ccccc2[nH]1)Nc1ccc(F)cc1 | -3 | 0 | . | 2 | -6

Assay outcomes from PubChem BioAssay.
